High-throughput results deposited in PubChem by National Center for Advancing Translational Sciences (NCATS).
In the library only some 3.6% were active in any assay of this set; here they are far more common.
Epigenetic derep = epigenetic control regulation, reporter derepression | murine LDR cells, GFP reporter derepression, 30 h | Potency, µM (series often up to 53.9 µM), without a hit: at the highest dose GFP activation, usual class: activators | 280,000 compounds, 0.2% hits | AID 1865; also: % of control where 0% means no effect; nearly all actives have a fitted effect of over 60% in size
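Reporter derepression read as number of fluorescent GFP-positive objects, 20-120 um in size, counted by laser-scanning cytometer. Mouse LDR line with an epigenetically silenced CMV-GFP locus; compound incubation 30 h, 37 C.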
IMPase Li cell = cell-permeable IMPase inhibitors with lithium potentiation | CHO-M1 cells, IP1 TR-FRET (IP-One), carbachol + lithium | Potency, µM (series often up to 59.4 µM), inactives show at the highest dose activity, negative = IMPase inhibition, hits mostly inhibitors | 210,000 compounds, 0.35% hits | AID 1457;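 also: IP1 builds up when IMPase is blocked and the TR-FRET signal falls; plate controls were basal vehicle for no effect and high inhibitor control for full effect; nearly all actives have a fitted effect of over 50% in size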
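Steps: plate 2000 CHO-M1 cells per well and culture 16–30 h; add compound and lithium; incubate 30 min, 37C; add d2-IP1 tracer and Eu cryptate anti-IP1 antibody in lysis buffer; read after 10 min at room temperature.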
Sfp inh = blocks B. subtilis Sfp PPTase activity. Q9F4F7. Biochemical Sfp PPTase activity, qHTS. Potency, µM, for the others: largest response in the series, negative = inhibition, hits mostly inhibitors. 310,000 compounds, 3.5% hits;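 also: the enzyme is Sfp with the accession as filed and its product quenches rhodamine fluorescence; 0% = enzyme reaction without inhibitor and -100% = no enzyme wells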
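Fluorescence-quenching assay: 15 nM Sfp-PPTase preincubated 15 min at room temperature with compound, then 5 uM rhodamine-CoA and 12.5 uM BHQ-2-labelled YbbR peptide added. Fluorescence (ex 525/em 598 nm) read at start and after 30 min; difference gives rate.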
GCN5L2 inh = blocks human GCN5L2 histone acetyltransferase; 390,000 compounds, 0.21% hits; GCN5L2 HAT assay, ThioGlo1 CoA-SH fluorescence; Potency, µM (doses to about 58.9 µM), for the others: top-dose activity change, negative = inhibition, usual class: inhibitors; also: % is scaled to controls: 0 for no effect and ±100 for the full control effect
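GCN5L2 (20 nM) in 50mM HEPES pH 7.5, 0.1mM EDTA, 0.01% Tween-20 preincubated 15 min with compounds at room temperature. Reaction started with H3(1-25) 75uM, acetyl-CoA 70uM, ThioGlo1 50uM; CoA-thiol fluorescence (Ex340/Em540) read at 0 and 20 min.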
KDM4E inh = inhibitors of human JMJD2E histone demethylase; 230,000 compounds, 1.6% hits; AID 2147; JMJD2E catalytic domain, FDH-coupled NADH fluorescence (FDH is formaldehyde dehydrogenase); B2RXH2; Potency, µM (highest dose often 57.1 µM), for inactives: at the highest dose activity change, negative = inhibition, usual class: inhibitors; active = well fitted inhibition curve with a large enough effect, not every such curve was filed as active; inconclusive = small, poorly fitted or top-dose-only effect, or another doubt; inactive = no such curve, though single readings can be large or run the other way;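 also: 0% = wells with enzyme and -100% = buffer wells without enzyme; nearly all actives have a fitted effect of over 50% in size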
Target sequence (B2RXH2 1-337 limits assumed): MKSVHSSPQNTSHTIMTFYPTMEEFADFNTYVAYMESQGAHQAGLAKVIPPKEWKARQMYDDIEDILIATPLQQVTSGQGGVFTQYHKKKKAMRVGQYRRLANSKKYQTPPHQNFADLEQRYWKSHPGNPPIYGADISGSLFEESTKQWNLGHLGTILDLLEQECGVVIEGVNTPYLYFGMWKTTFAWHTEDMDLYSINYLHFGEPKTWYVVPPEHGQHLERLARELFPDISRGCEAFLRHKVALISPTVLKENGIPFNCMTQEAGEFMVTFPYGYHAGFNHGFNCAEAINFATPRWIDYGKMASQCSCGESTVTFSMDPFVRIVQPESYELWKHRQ
NPSR antag = blocks cAMP signaling of the human neuropeptide S receptor; Q6W5P4; CHO-NPSR cells, cAMP TR-FRET, antagonist mode; Potency, µM (series often up to 38.3 µM), inactives show at the top dose activity change, negative = inhibition, actives largely listed as inhibitors; 220,000 compounds, 1% hits; also: % is scaled to controls: 0 for no effect and ±100 for the full control effect; nearly all actives have a fitted effect of over 50% in size
Target sequence (Q6W5P4 whole entry, looked up): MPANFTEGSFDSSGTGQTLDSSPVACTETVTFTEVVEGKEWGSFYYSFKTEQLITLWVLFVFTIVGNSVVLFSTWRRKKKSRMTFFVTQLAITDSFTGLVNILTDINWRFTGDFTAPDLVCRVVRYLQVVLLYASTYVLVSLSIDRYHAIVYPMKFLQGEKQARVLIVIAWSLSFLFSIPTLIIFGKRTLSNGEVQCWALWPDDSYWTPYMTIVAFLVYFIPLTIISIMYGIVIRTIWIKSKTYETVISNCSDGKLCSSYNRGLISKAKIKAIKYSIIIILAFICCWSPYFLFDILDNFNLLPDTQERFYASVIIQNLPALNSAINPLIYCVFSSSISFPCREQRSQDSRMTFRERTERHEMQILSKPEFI
* hit, by the source's call; ? = inconclusive; . = no result given; [ ] = dose if it differs, or a comment. Unless noted, calls follow the shape of the dose curve; as a rule, active = well fitted curve in the direction sought with a large enough effect; inconclusive = small, poorly fitted or top-dose-only effect, or another doubt; inactive = no such curve, though single readings can be large; an effect the other way counts as inactive or inconclusive. Potency is read from the fitted curve at half-maximal effect.

SMILES	Epigenetic derep	IMPase Li cell	Sfp inh	GCN5L2 inh	KDM4E inh	NPSR antag
O=C(O)c1ccc(/C=N/Nc2ncc(C(F)(F)F)cc2Cl)cc1	1%	.	28µM*	-12%	-12%	-9%
COC(=O)c1nnc(C(=O)NCc2ccccc2)c2[nH]c3ccccc3c12	1%	-5%	-1%	.	6%	.
Cc1ccc(C(=O)NN2C(=O)/C(=C/c3cccn3C)SC2=S)cc1	-3%	-6%	20µM*	-7%	-2%	-5%
COC(=O)C1(C(=O)OC)Cc2conc2[C@H]1c1ccccc1	0%	7%	-4%	.	-1%	.
CC(=O)NC[C@@H]1CN(c2ccc(N3CCOCC3)c(F)c2)C(=O)O1	.	.	11%	-9%	.	.
CCC12CN3CC(C)(CN(C1)C3c1c[nH]c3ccccc13)C2=O (centres undefined)	-3%	.	.	1%	.	.
CCN1C(=O)/C(=C\C=C2/C=CC=CN2CC)SC1=S	?	36%	?	-12%	?	-56%
CCCC[C@H](NC(C)=O)C(=O)N[C@H]1CC(=O)NCCCC[C@@H](C(N)=O)NC(=O)[C@H](Cc2c[nH]c3ccccc23)NC(=O)[C@H](CCCN=C(N)N)NC(=O)[C@@H](Cc2ccccc2)NC(=O)[C@H](Cc2cnc[nH]2)NC1=O	.	.	5%	-9%	.	.
Nc1nc2ncc(=O)[nH]c2c(=O)[nH]1	3%	-13%	-19%	-18%	?	.
O=C(/C=C/c1cccnc1)/C=C/c1cccnc1	-1%	.	14µM*	-10%	?	48%
O=C1C[C@@H](c2ccccc2Cl)N1S(=O)(=O)c1ccccc1[N+](=O)[O-]	.	.	8%	.	.	.
COc1cccc(-c2nnc3n2N=C(c2c(OC)cccc2OC)CS3)c1OC	.	.	4%	.	.	.
Cc1oc(-c2ccccc2Cl)nc1CS(=O)CC(=O)N1CCN(c2cccc(C(F)(F)F)c2)CC1 (centres undefined)	-3%	.	.	-5%	.	.
Cn1c(N)c(C(=O)COC(=O)c2cc(-c3ccco3)nc3ccccc23)c(=O)n(C)c1=O	1%	-2%	13µM*	-26%	?	-5%
COc1ccc(OC)c2c(C)c(C)[nH]c12	?	.	10µM*	-11%	?	-14%
CCNc1ncc2nc(-c3ccc(F)cc3)c(=O)n(CCC#N)c2n1	.	10µM*	1%	?	.	.
CC(C)C[C@H](NC(=O)c1nc[nH]c1C(=O)N[C@@H](CCCCNC(=O)OC(C)(C)C)C(=O)OC(C)(C)C)C(=O)OC(C)(C)C	-1%	.	17%	-11%	-3%	10µM*
CCOC(=O)c1cc(-c2ccccc2)sc1N	1%	-1%	22µM*	-3%	-6%	17%[46.1 µM]
Cc1nc(S/C(=C\c2ccc(-c3ccc(C(=O)O)c(Cl)c3)o2)C(=O)O)n[nH]1	0%	.	6.3µM*	-9%	3%	13%
C=CCOC(=O)C(C(C)=O)C(NC(=O)OC)c1ccc2ccccc2c1 (centres undefined)	0%[10.1 µM]	.	-8%	.	.	.
Cn1ccnc1C[C@@](C)(O)c1ccccc1	.	13%	.	.	.	.
CCN(CC)CCOc1ccc(-c2nc3cc(Cl)ccc3s2)cc1	.	.	-18%	-3%	.	.
c1ccc(Cn2c(CN3CCCC3)nc3ccccc32)cc1	-2%	5%[38.3 µM]	20%	-4%	-9%	-6%[46.1 µM]
S=c1[nH]nc(-c2cc(-c3ccco3)[nH]n2)n1-c1cccc2ccccc12	-1%	-2%[38.3 µM]	10µM*	?	-6%	-28%[46.1 µM]
S=C(c1ccc(-c2ccccc2Cl)o1)N1CCCCC1	0%	12%	40µM*	-1%	-3%	-26%
SMILES	Epigenetic derep	IMPase Li cell	Sfp inh	GCN5L2 inh	KDM4E inh	NPSR antag
O=C1c2cc(S(=O)(=O)NCCO)ccc2-c2ccc(S(=O)(=O)NCCO)cc21	0%	-5%	15%	-6%	7%	5%
CCOc1ccc(C2C(C#N)=C(N)SC(N)=C2C#N)c(OCC)c1	3%	?	16µM*	-4%	?	26%[46.1 µM]
S=C(Nc1ccccc1)N1CCC(C2CCN(C(=S)Nc3ccccc3)CC2)CC1	17%	.	16%	4%	9%	-3%
Nc1nnc(SC2CC(=O)N(c3ccccc3)C2=O)s1 (centres undefined)	-2%	2%[38.3 µM]	79µM*	-13%	-9%	-4%[46.1 µM]
Cn1c(O)c(N=N/C(=N/c2ccccn2)c2ccccn2)c2cc(Br)ccc21	-2%	.	.	.	.	.
COc1ccc(C(=O)CN2CCN(c3ncccn3)CC2)cc1	.	.	50µM*	-7%	.	.
O=S(=O)(O)c1ccc2c(N=Nc3c(O)ccc4ccccc34)cccc2c1	.	2%	.	.	.	.
O=C(Nc1ccccc1C(F)(F)F)Nc1c[nH]c(=O)[nH]c1=O	0%	.	.	-3%	.	.
COc1ccc(/C=N/Nc2nnc(Cc3ccc(OC)c(OC)c3)c(=O)[nH]2)cc1OC	1%	0%	50µM*	2%	0%	7%
O=C(c1cccnc1)N1CCN(Cc2ccc3c(c2)OCO3)CC1	-1%	19%[38.3 µM]	?	1%	?	-7%[46.1 µM]
CSc1ccc(/C=C/C(=O)c2ccc(O)cc2)cc1	6%	8%	79µM*	-5%	0%	-16%
O=[N+]([O-])c1ccc(O)c(/C=N/Nc2ccc(Cl)nn2)c1	-1%	3%[38.3 µM]	-9%	-6%	5.6µM*	-16%[46.1 µM]
CC(C)=CCC/C(C)=C/C=C/C1=CC2(C)CC1(C)C(/C=C(\C)CCC=C(C)C)CC2=O (centres undefined)	0%[10.1 µM]	.	1%	.	.	.
CCCOc1ccc(C(=O)Nc2cc3nn(-c4ccc(CC)cc4)nc3cc2C)cc1	1%	.	.	0%	.	.
O=C1c2ccccc2C(Nc2cccc(C(F)(F)F)c2)N1Cc1ccco1 (centres undefined)	-3%	16%[38.3 µM]	40µM*	?	1%	?
CCOc1ccccc1N1CSC2=C(C#N)C(c3c(OC)ccc4ccccc34)CC(=O)N2C1 (centres undefined)	?	15%[38.3 µM]	3.2µM*	28µM*	7.9µM*	-11%[46.1 µM]
O=C(NC(=S)Nn1cnnc1)c1ccc(F)cc1Cl	.	.	50µM*	-3%	.	.
CN(C(=O)/C=C/c1ccco1)c1ccccc1C(=O)O	0%	-4%	50µM*	1%	?	7%
CCOCCCNC(=O)/C(C#N)=C/c1cc(OC)c(O)c([N+](=O)[O-])c1	1%	16%	-24%	-12%	?	-31%
COc1cc(N=c2ssnc2Cl)cc(OC)c1	-1%	46%[38.3 µM]	1.8µM*	22µM*	20µM*	-20%[46.1 µM]
Cc1nccn1CC(=O)N/N=C/c1cc(Br)cs1	0%	.	-2%	0%	3%	7%
COc1ccc(OC)c(C2=Nn3c(nnc3-c3ccccc3O)SC2)c1	.	.	-23%	.	.	.
Cc1cc(C(C)(C)C)cc(S(=O)(=O)Nc2ccc(O)c(C(=O)O)c2)c1C	-1%	8%[38.3 µM]	89µM*	-23%	?	-3%[46.1 µM]
O=C(CSc1ncnc2ccccc12)c1ccco1	2%	-7%	20µM*	-4%	-29%	-2%
O=C1C2C3C=CC(CO)(O3)C2C(=O)N1c1ccccc1-c1ccccc1 (centres undefined)	-1%	15%[38.3 µM]	1.1µM*	?	-1%	6.3µM*
CCOC(=O)c1sc(=S)n(C)c1NC(=O)c1ccccc1C	1%	-3%	22µM*	15%	-1%	-4%[46.1 µM]
